Assay outcomes (PubChem)
The entries come from a sample that favours hits as a whole.
Pf Dd2 inh – inhibitors of Plasmodium falciparum Dd2 growth; P. falciparum Dd2 growth, SYBR Green, 72 h; Potency, µM (titrated, usually from 28.9 µM), for the others: top-dose activity, negative = inhibition, most hits filed as inhibitors; 120,000 tested, 4.3% active; AID 1347417; active means well fitted inhibition curve with a large enough effect;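 further: plate controls were DMSO vehicle for no effect and reference drug for full effect; nearly all actives have a fitted effect of over 65% in size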
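Infected erythrocytes (Dd2, 0.3% parasitemia, 2.5% hematocrit final) are added to compound in RPMI-1640/Albumax II medium, grown 72 h at 37C in low oxygen, then lysed with saponin/Triton-X containing SYBR Green and read by fluorescence.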
An asterisk follows results filed as active; i = inactive; [ ] = another dose, or the depositor's remark. Potency means the concentration at half of the fitted maximal effect.

SMILES	Pf Dd2 inh
CCOC(=O)C1CCCN(C(=O)c2cc3c(=O)[nH]c4ccc(C)cc4c3s2)C1 (stereo not given)	i
COCCNC(=O)CCc1c(C)nn(-c2ccccc2)c1Oc1ccc(F)cc1F	i
CCc1ccc(C(=O)N2CCC(Cc3nc(-c4ccc(F)cc4)no3)CC2)cc1	i
Cc1cccc(NC(=O)Cn2ccn3nc(-c4ccccc4)c(CO)c3c2=O)c1C	i
Cc1noc([C@@H]2CC(F)(F)CN2C(=O)c2ccoc2C)n1	i
COCCOc1ccc(C(=O)N[C@@H]2CN(C(=O)NCc3ccccc3)CCC[C@H]2O)cc1	17.1%
CC(=O)N1CCCCC1c1nc(-c2ccccc2)n[nH]1 (stereo not given)	-2.0%
Cc1cc(CN(C)C(=O)c2cc(COc3ccc4c(c3)OCO4)[nH]n2)on1	-9.5%
CN1CC2(CCN(C(=O)c3ccccc3F)CC2)CC(c2ccccc2)C1=O (stereo not given)	-10.6%
CCn1cc(CN2CCC(Oc3ccc4ccccc4c3)(C(=O)O)CC2)c(C)n1	-14.8%
N#Cc1ccc(CN2CCC3(CC2)OCCN(CCc2ccccc2)C3=O)cc1	-26.1%[44.1 µM]
Cc1cc(C(=O)N2C[C@@H](COc3ccccc3)[C@H](C(N)=O)C2)n(C)n1	6.9%
c1cncc(-c2nc3c(c(NCc4ccccc4-n4ccnc4)n2)CNC3)c1	i
COc1ccc(C(=O)N2CCC3(CC2)COc2ccccc2CN3)cc1	1.41µM*
O=C(Nc1c(C(=O)N2CCN(c3ccccc3F)CC2)oc2ccccc12)c1ccccc1F	-22.5%
Cc1ccccc1OCc1ccc(-c2nc(C#N)c(N3CCN(c4ccccc4)CC3)o2)o1	11.2µM*
Cc1ccc(CN2CCn3c(nnc3[C@@H]3C[C@@H](O)CN3Cc3cccnc3)C2)o1	9.8%
Cc1ccc2c(n1)N(C)[C@H](CO)CCN(Cc1ccncc1)C2	17.9%[44.1 µM]
Cn1ncc(N2CCC(NC(=O)c3ccccc3)CC2)cc1=O	-0.1%
CCn1ncc(N2CCC(NC(=O)c3cccc(C)c3)CC2)cc1=O	-10.1%
COCCn1c(=O)[nH]c2cccnc21	-6.6%[44.1 µM]
CCn1ncc(N2CCC(NC(=O)CCC(C)C)CC2)cc1=O	2.8%
COc1ccc(NC(=O)c2c(NCc3cccc(OC)c3)sc3c2CCCC3)cc1	10µM*
N#Cc1ccc(C(=O)Nc2ccc3c(c2)N(C2CCCC2)C(=O)c2ccccc2S3)cc1	11.2µM*
Cc1nccn1C(C)CN1C(=O)NC2(CCNCC2)C1=O (stereo not given)	-2.1%
SMILES	Pf Dd2 inh
Cc1ccc(S(=O)(=O)N2C[C@@H](C(N)=O)[C@H](C3CCN(C)CC3)C2)cc1Cl	-3.9%
CCOC(=O)c1c(C)[nH]c(C)c1S(=O)(=O)N1CCCC(C(=O)N2CCN(c3cc(C)ccc3C)CC2)C1 (stereo not given)	1.26µM*
CCN(CC)C(=O)c1sc(NC(=O)C(C)Sc2nc(-c3ccccc3)cc(C(F)(F)F)n2)c(C(=O)OC)c1C (stereo not given)	0.355µM*
CN(Cc1ccc(C2CCCCO2)s1)CC1CCN(CCc2ccc(F)cc2)CC1 (stereo not given)	-21.0%
CC(C)c1ccc(S(=O)(=O)c2nnn3c2nc(N2CCN(C)CC2)c2sccc23)cc1	i
O=C(Nc1nc(-c2ccccc2)ns1)c1ccc(Cl)cc1	10.5%
O=C(Nc1ccc(Cl)cc1)C1=NO[C@@H]2CN(c3ccccc3)C[C@H]12	1.1%[44.1 µM]
CNc1ccnc(N2CCC3(CCCN(C4CCOCC4)C3=O)C2)n1 (stereo not given)	-7.3%
COC1CN(C2CCN(C(=O)c3ccoc3)CC2)C12CCOCC2 (stereo not given)	-24.1%
CC(=O)N1C[C@@H]2OCC(=O)N(c3ccccc3)[C@@H]2C1	2.4%[44.1 µM]
CCOC(=O)c1ccc(NC(=O)c2cnc3c(-c4ccc(F)cc4)c(C)nn3c2C)cc1	49.8%
CCc1ccc(-n2c(=O)c3c4c(sc3n(CC(=O)c3ccc(Br)cc3)c2=O)CCC4)cc1	-24.5%
NC(=O)COc1ccc(C(=O)N[C@@H]2CN(C(=O)Nc3cccc(C(F)(F)F)c3)CCC[C@H]2O)cc1	i
COc1cccc(-n2c(SCc3cccc(C)c3)nc3c([nH]c4ccccc43)c2=O)c1	10µM*
CC1(C(=O)N2CCC(c3ccccc3)CC2)CCc2cnc(Nc3ccncc3)nc21 (stereo not given)	10µM*
O=C(Cn1c(=O)n(-c2ccccc2)c(=O)c2ccc(C(=O)NCc3ccc4c(c3)OCO4)cc21)Nc1ccc(Br)cc1F	8.91µM*
COc1cccc(NC(=O)c2cccn(Cc3ccccc3C)c2=O)c1	i
Cc1cc2c(n1-c1ccc(C(=O)NCc3cccc(Br)c3)cc1)CCC(C)C2 (stereo not given)	11.2µM*
Cc1ccc(Cn2c(CN3CCC(C(=O)NCc4ccccc4C)CC3)cc3ccccc32)cc1	-10.1%
O=C1[C@H]2CN(Cc3cccc(Br)c3)C[C@H]2C(=O)N1Cc1ccc2c(c1)OCO2	0.8%
O=C(N[C@@H]1CN(Cc2c(F)cccc2Cl)C[C@H]1CO)C1CC1	-8.4%
Cc1ccc(-c2c(CN3CCN(c4cc(C)ccc4C)CC3)csc2C)cc1	10µM*
